The test is described as follows: cytotoxicity in LNCaP prostate cells – cell-based, cell event count, single point, cytotoxicity control for prostate differentiation activator project, confirmation (AID 1076).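 Further: counts scatter-gated live cells after medium removal discards detached dead cells.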 As to conditions: LNCaP cell loss, flow cytometry event count, 4 d, stronger effect = lower value. On the technique in general: Flow cytometry measures light scatter and fluorescence of single cells or particles in a stream.

The structures appear in SMILES notation. Active and inactive are the calls of the source.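 How the source made its calls: active means cell event count below 40, meaning activity score above 60 where score is 100 minus count; inactive means the rest.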

In the case of `Cc1ccccc1-c1nc(CN2CCC(C(=O)NCCCN3CC(C)CC(C)C3)CC2)c(C)o1` (stereo not drawn), the cell event count runs as follows: (at 100 µM) 11 (inactive); (event count, at 10 µM) 102.

Turning to `CCCCn1c2c(c3ccccc31)CCc1nonc1-2`, the cell event count was 134 (inactive) (at 100 µM) and 128 (event count, at 10 µM).

Turning to `COc1cccc(-c2cc(C(=O)N3CCN(C(c4ccccc4)c4ccccc4)CC3)no2)c1`, the cell event count is 440 (inactive) (at 100 µM) and 402 (event count, at 10 µM).

Consider `CCOc1ccccc1NC(=O)c1nc[nH]c1C(=O)Nc1ccccc1OCC`, for which the cell event count was 20 (inactive) (at 100 µM) and 248 (event count, at 10 µM).

Consider `O=C(c1ccc2c(c1)OCCO2)N1CCCCC1`, for which the cell event count by setting is: (at 100 µM) 65 (inactive); (event count, at 10 µM) 81.5.

Regarding `COc1ccc(-n2cc(-c3ccccc3)c3c(N4CCN(CCO)CC4)ncnc32)cc1`, the cell event count is, setting by setting: (at 100 µM) 12 (inactive); (event count, at 10 µM) 174.

Regarding `CCOC(=O)c1sc2ncnc(N3CCN(c4ccc(OC)cc4)CC3)c2c1C`, the cell event count is 16 (inactive) (at 100 µM) and 76.5 (event count, at 10 µM).

As for `Cc1ccccc1Cn1cnc2c(cnn2C(C)(C)C)c1=O`, the cell event count (at 100 µM) was 13 (inactive) and the cell event count (event count, at 10 µM) was found to be 85.

On to `Cc1ccc(Cn2c(C(=O)NCCCN3CCOCC3)cc3sccc32)cc1`, for which the cell event count is 279 (inactive) (at 100 µM) and 379 (event count, at 10 µM).

On to `Cc1nc2c3cnn(-c4ccccc4)c3ncn2n1`, for which the cell event count was 159 (inactive) (at 100 µM) and 145 (event count, at 10 µM).

For the compound `COC(=O)c1ccccc1S(=O)(=O)N(Cc1cc2cc3c(cc2[nH]c1=O)OCO3)C1CCCCC1`, the cell event count (at 100 µM) is 8 (inactive) and the cell event count (event count, at 10 µM) stood at 103.

Consider `Cc1nc2ncnn2c(C)c1CCC(=O)NCCCN1CCN(c2cccc(Cl)c2)CC1`, for which the cell event count (at 100 µM) is 95 (inactive) and the cell event count (event count, at 10 µM) turned out to be 148.

For `CCc1cc(C)cc(OCCNC(=O)c2ncn[nH]2)c1`, the cell event count is 171 (inactive) (at 100 µM) and 54 (event count, at 10 µM).

With `COc1ccc(-c2nc(CN3CCC(C(=O)N4CCc5ccccc54)CC3)c(C)o2)cc1OC`, the cell event count is, setting by setting: (at 100 µM) 16 (inactive); (event count, at 10 µM) 298.

The values are drawn from PubChem BioAssay AID1076 (NMMLSC, 2008).
